# CDK5 p35 inh: inhibitors of human CDK5/p35 kinase, primary screen, biochemical, single concentration; Cyclin-dependent kinase 5 (Homo sapiens) + Cyclin-dependent kinase 5 activator 1 (Homo …; Recombinant CDK5/p35, ADP-Glo luminescence, 60 min; inhibition, % at 10 µM; 330,000 tested, 0.01% active; AID 488839, 2010;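 active = highest replicate inhibition of at least 50% and at least 75% of replicates reaching 50%; inconclusive = only one of the two criteria met; inactive = both criteria failed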;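 note: plate controls were DMSO neutral control for no effect and GW8510 at 10 µM for full effect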
# ALR H2O2 inh: inhibitors of human ALR sulfhydryl oxidase, primary screen, biochemical, H2O2 detection, HRP-luminol luminescence, single point. FAD-linked sulfhydryl oxidase ALR (Homo sapiens), P55789. purified ALR, DTT oxidation. inhibition, % (no concentration beside the values). 290,000 tested, 3.8% active;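 active = mean replicate inhibition above about 79%, with every replicate also reaching it, limit read from the data; inconclusive = only one of the two criteria met; inactive = mean below limit and not every replicate reaching it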
# Target sequence (P55789 whole entry, looked up): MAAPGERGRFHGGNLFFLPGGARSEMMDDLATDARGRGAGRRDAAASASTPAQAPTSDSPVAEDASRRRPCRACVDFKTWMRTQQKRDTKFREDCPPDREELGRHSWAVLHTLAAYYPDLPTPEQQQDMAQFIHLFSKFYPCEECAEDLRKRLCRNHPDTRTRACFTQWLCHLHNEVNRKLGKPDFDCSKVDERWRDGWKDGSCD
# Glyco luc inh: increase of ERlucT glycosylation luciferase signal, primary screen, N-linked glycosylation inhibitor project, D54 ERlucT cells, luminescence, set 2; reporter increase, % at 12.5 µM; 360,000 tested, 0.23% active; AID 588692, 2011; D54 ERlucT glycosylation luciferase reporter, 24 h; percent of 100 nM tunicamycin response;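 active = mean luciferase reporter signal, scaled so untreated is 0 and the glycosylation-blocking control 100, at or above a set limit in every replicate; inconclusive = mean reaches the limit but not every replicate does; inactive = mean below the limit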;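 note: luciferase carries N-glycosylation sites so blocking glycosylation raises the light; 0% = median of neutral control wells and 100% = median of 100 nM tunicamycin wells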
# NSD2 HMT inh: NSD2 histone methyltransferase inhibitors, primary screen, biochemical, AlphaScreen, single concentration, set 2. Histone-lysine N-methyltransferase NSD2 (Homo sapiens), O96028. NSD2 peptide methylation, 120 min. inhibition, % at 12.5 µM. 310,000 tested, 0.54% active. AID 743445, 2014; in the data active = inhibition above about 50%
# Casp6 inh: human caspase-6 inhibitors, primary screen, biochemical, VEID-R110 fluorescence, single point, set 2 | purified caspase-6, Z-VEID-R110 cleavage fluorescence | inhibition, % at 12.5 µM | AID 686996, 2013 | P55212 | 350,000 tested, 0.53% active;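 active = mean inhibition across replicates at least about 35%, with every replicate also reaching that limit, limit read from the data; inconclusive = only one of the two criteria met; inactive = neither criterion met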;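 note: 0% = median of neutral control wells and 100% = no fluorescence left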
# Target sequence (P55212 24-179 limits assumed): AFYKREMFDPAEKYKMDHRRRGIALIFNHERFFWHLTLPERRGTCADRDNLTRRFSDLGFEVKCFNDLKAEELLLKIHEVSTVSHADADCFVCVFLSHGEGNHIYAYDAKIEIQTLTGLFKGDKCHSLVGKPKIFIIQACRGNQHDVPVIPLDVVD
# Target sequence (P55212 194-293 limits assumed): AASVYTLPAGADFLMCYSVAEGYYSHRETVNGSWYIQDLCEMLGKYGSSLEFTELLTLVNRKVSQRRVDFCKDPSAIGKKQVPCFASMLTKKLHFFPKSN
# Mot1-301 SUMO: yeast Mot1-301 growth rescue at high temperature, primary screen, SUMOylation pathway inhibitor project, S. cerevisiae, ATP luminescence, 38.5C | growth rescue, % at 18.8 µM | AID 2716, 2010 | 320,000 tested, 1% active | S. cerevisiae Mot1-301 growth rescue; percent above DMSO median, 100 means doubled;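 active = every valid replicate shows activation above 250% relative to neutral control wells; inactive = the rest, any valid replicate at or below 250%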;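 note: OY570 slx delta 5 strain wells were the positive control but not used for scaling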
# Yeast Mot1 SUMO: growth restoration of Mot1-301 yeast on galactose, dose response, SUMO pathway inhibitor project, whole organism, S. cerevisiae, ATP luminescence, cherry-picked samples; S. cerevisiae Mot1-301 galactose growth, 24 h; -100 = growth of slx-deleted rescue strain; AID 493004, 2010; 2,300 tested, under 10 active; growth activity, percent, % at 42 µM; shares compounds with Mot1-301 SUMO;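 active = Signal drops as the depositor expects, and the fitted half-maximal dose is no more than ten times the top valid tested dose; inconclusive = Poor fit, or a flat curve whose signal drops by 30% to 70%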;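 note: more negative values mean stronger growth rescue toward the control strain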
# * = called active by the depositor; u = inconclusive; x = not tested or not shown; + = active, no number; [ ] = dose if it differs, or a comment. An excerpt weighted towards active compounds, which were near 3.9% of everything screened.
SMILES,CDK5 p35 inh,ALR H2O2 inh,Glyco luc inh,NSD2 HMT inh,Casp6 inh,Mot1-301 SUMO,Yeast Mot1 SUMO
COc1ccccc1NC(=O)N1C[C@@H]2N[C@H](C1)C2c1ccc(-c2cccc(C(=O)N(C)C)c2)cc1 (some centres not stated),x,x,x,x,-0.1,x,x
Cc1cc(=O)[nH]c(SCC(=O)Nc2ccc(Cl)cc2)n1,x,x,x,2.0,x,x,x
O=c1nc(-c2ccccc2)cn[nH]1,-1.5,3.1,2.0,-5.5,x,569.5*,0.5
CCOc1ccc(S(=O)(=O)N2CCN(CC(O)COc3cccc([N+](=O)[O-])c3)CC2)cc1 (configuration not stated),-0.3,x,7.4,2.9,0.1,588.2*,0.1
Cc1ccc(NC(=O)Cn2nc(C)c3ccccc3c2=O)cc1,-0.7,6.6,0.4,2.6,x,368.7*,0.5
CC(C)C(=O)Nc1cccc(-c2nc3ncccc3o2)c1,1.5,x,3.0,-1.9,1.0,+,0.7
O=C(COc1ccc(Cl)cc1)NCCCNC(=O)c1ccccn1,1.1,-0.5,2.4,21.5,-0.1,564.8*,-0.2
Cc1ccc(S(=O)(=O)N(C)C[C@H]2Oc3ccc(NS(=O)(=O)c4cccs4)cc3C(=O)N([C@@H](C)CO)C[C@@H]2C)cc1,x,x,x,x,3.1,x,x
CN1C(=O)c2cc(NC(=O)Cc3cccs3)ccc2OC[C@H]2O[C@@H](CC(=O)NCc3ccc(-c4ccccc4)cc3)CC[C@H]21,x,x,x,x,1.1,x,x
O=C(Nc1ccc2[nH]c(=O)[nH]c2c1)c1c(F)c(F)c(F)c(F)c1F,1.7,-3.8,-2.4,-5.3,0.5,613.3*,0.5
C[C@@H]1CCCCO[C@H](CN(C)S(=O)(=O)c2cn(C)cn2)[C@H](C)CN([C@H](C)CO)C(=O)c2cc(NC(=O)CCCN(C)C)ccc2O1,x,x,x,x,-5.9,x,x
CCC(=O)N1C[C@@H]2[C@H](c3ccccc31)[C@@H](CO)N2C(=O)Nc1ccccc1,x,x,x,x,-2.7,x,x
Cc1sc(NC(=O)c2ccc(F)cc2)c(CN2CCCCCC2)c1C,0.8,-3.2,-3.8,-0.8,-5.5,497.1*,0.6
COc1cccc(-c2cnc3c(c2)C(=O)N([C@@H](C)CO)C[C@@H](C)[C@@H](CN(C)Cc2ccc(F)cc2)O3)c1,x,x,x,x,-1.7,x,x
O=C(NNC(=S)NCc1ccco1)c1ccc(Cl)s1,0.3,10.2,-2.2,7.4,x,71.7,x
CCCCC(O)(c1ccc(F)cc1)C(CN1CCOCC1)c1ccc(Cl)cc1 (configuration not stated),-5.4,-8.1,-9.2,-0.8,0.9,536.5*,-0.3[21 µM]
CCC1(C)C2(C#N)C(N)=NC(OC)(OC)C12C#N (configuration not stated),1.0,1.9,-2.5,x,x,4.0,x
CC(=NN1CCN(Cc2ccccc2Cl)CC1)c1ccc(O)cc1,x,x,x,6.9,x,x,x
C/C(N)=C(/C#N)C(=O)CSc1nnc(-c2ccccc2)n1C,0.4,x,0.6,-1.8,-2.1,538.8*,-0.2
CCCC(=O)Nc1ccc2c(c1)C(=O)N(C)C[C@@H](OC)[C@H](C)CN(Cc1cncnc1)[C@@H](C)CO2,x,x,x,x,-4.1,x,x
O=C(CSc1nnc(-c2ccc(Br)cc2)o1)Nc1cccc2ccccc12,2.3,-0.8,-0.6,-0.4,-4.1,663.4*,0.0
CC1CC(C)(C)N(C(=O)CN2C(=O)CCC2=O)c2ccccc21 (configuration not stated),-0.9,-0.3,1.7,1.5,0.0,370.6*,0.3
CN(C)C(=O)c1ccc(-c2ccc([C@@H]3[C@H]4CN(C(=O)C5CCC5)CCCCN4[C@H]3CO)cc2)cc1,x,x,x,x,0.2,x,x
COc1ccc(CC(=O)NC(C)CCc2ccccc2)cc1OC (configuration not stated),0.3,35.0,-2.3,0.4,-0.9,31.4,x
Cc1ccc(S(=O)(=O)N2[C@@H](c3ccccc3)C(C(=O)O)=CC[C@H]2c2ccc(Cl)cc2)cc1,-1.5,4.3,-0.7,x,-0.2,376.9*,-1.5
SMILES,CDK5 p35 inh,ALR H2O2 inh,Glyco luc inh,NSD2 HMT inh,Casp6 inh,Mot1-301 SUMO,Yeast Mot1 SUMO
CCOC(=O)c1c(CN2CCCCC2)n(C)c2cc(Br)c(O)c(CN(C)C)c12,0.1,25.9,-1.2,x,x,471.6*,0.4
Cc1ccc(Cn2c(NCCc3ccccc3)nc3c2c(=O)n(C)c(=O)n3C)cc1,3.5,3.4,-0.7,-0.8,x,970.1*,0.6
CC(=O)C1=C(C)OC(N)=C(C#N)C1c1cccc([N+](=O)[O-])c1 (configuration not stated),0.5,32.6,1.0,0.3,2.5,7.6,x
Cc1ccc(N=c2ssnc2Cl)cc1,0.4,-7.0,2.5,-2.7,x,470.7*,-0.8
COc1ccc(NC(=O)CN(C)C(=O)/C=C/c2cn(-c3ccccc3)nc2-c2ccc(C)cc2)cc1,-0.4,x,-1.4,-2.6,-0.9,514.9*,-0.3
CC(C)NC(=O)N(C)C[C@@H]1OCCCC[C@@H](C)Oc2ccc(NS(=O)(=O)c3ccc(Cl)cc3)cc2C(=O)N([C@@H](C)CO)C[C@H]1C,x,x,x,x,0.0,x,x
CN(C)C(=O)c1cccc(-c2cccc(-c3nc(C(=O)NCc4ccccc4)cc4c3[C@H](CCO)N([S@@](=O)C(C)(C)C)C4)c2)c1,x,x,x,x,0.6,x,x
CCCCCCC(C)n1[nH]c(=O)c2c(C)cc(=O)[nH]c21 (configuration not stated),2.3,-14.3,-0.7,x,-2.3,531.3*,0.2
CC[C@H]1CCCCc2ccccc2[C@@H](C(=O)C[C@@H](O)CC(C)=O)OC1=O,-3.1,x,2.2,x,3.5,527.0*,-0.7
COc1cc2ccccc2cc1C(=O)Nc1ccc(CN2CCOCC2)cc1,1.8,-2.2,0.3,-0.9,-4.1,393.6*,-0.8
O=C(C[C@@H]1CC[C@H](NC(=O)Nc2ccccc2)[C@@H](CO)O1)NCc1cccc(F)c1,x,x,x,x,0.0,x,x
COc1cc2c(cc1NC(=O)c1cccnc1)oc1ccccc12,-1.9,4.0,0.7,1.8,x,554.6*,-1.2
Cc1cc(C)cc(C(=O)NC(CC(N)=O)c2ccc(NCCN3CCOCC3)c([N+](=O)[O-])c2)c1 (configuration not stated),0.9,0.9,0.8,x,-0.4,644.2*,1.1
C[C@@H]1CN([C@@H](C)CO)C(=O)c2cc(NC(=O)CCN3CCOCC3)ccc2O[C@H]1CN(C)S(=O)(=O)c1ccc(Cl)cc1,x,x,x,x,0.5,x,x

# Compound activity deposited in PubChem BioAssay by Broad Institute.
